From the supplement of paper PMC10941209

System: HFF
Test: cell viability relative to DMSO control; higher = less cytotoxic
Conditions: 1 µM; 72 h
Procedure: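 Single-dose cytotoxicity screen of the MMV Pandemic Response Box at 1 uM on human foreskin fibroblasts (HFF), 72 h at 37 C. Viability measured by MTT (OD 550 nm) and normalised to the DMSO control (% survival).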

SMILES	cell viability
Fc1ccc2c(/C=C/c3nnn[nH]3)c[nH]c2c1	71.2%
O=[N+]([O-])c1cn(Cc2nc(O)nc(O)c2Br)cn1	70.3%
O=C(O)/C=C/C=C/c1cccc(Oc2cc(Cl)cc(Cl)c2)c1	63.3%
Cn1c2ccccc2c(=O)c2c(O)cccc21	65.8%
Clc1cccc(-c2nnc(-c3ccccc3)o2)c1	64.1%
NC[C@H]1OB(O)c2c(OCCCO)cccc21	69.9%
COc1cc(C(C(=O)NC2CCCCC2)N(C(=O)Cc2c[nH]c3ccccc23)c2ccc(C(C)C)cc2)cc(OC)c1OC (configuration not stated)	66.3%
O=C(NCc1ncc(C(F)(F)F)cc1Cl)c1c(Cl)cccc1Cl	74.8%
CCc1oc2ccccc2c1C(=O)c1ccc(O)cc1	71.1%
C=CCN(C(=O)OCc1ccc([N+](=O)[O-])cc1)C1CCN(CC[C@](C)(CN(C)S(=O)(=O)c2ccccc2)c2ccccc2)CC1	69.6%
NC(=O)C(c1ccccc1)(c1ccccc1)[C@H]1CCCN(CCc2ccc3c(c2)CCO3)C1	64%
COc1cc2c(O)c3c(c(-c4ccc5c(c4)OCO5)c2cc1OC)C(=O)OC3	66.8%
O=c1cc(OCc2ccccc2)ccn1Cc1ccccc1	68.5%
COc1ccc(NC(=O)CC2Sc3ncnn3C2=O)cc1 (configuration not stated)	73.4%
CC[N+]1(C/C2=C/CCCCCC2)CCC(NC(=O)C2c3cc(Cl)ccc3Oc3ccc(Cl)cc32)CC1 (configuration not stated)	65.6%
CC(=O)O[C@H]1C[C@@]2(C)[C@@H](C[C@@H](O)[C@H]3[C@@]4(C)CC[C@@H](O)[C@@H](C)[C@@H]4CC[C@@]32C)/C1=C(\CCC=C(C)C)C(=O)O	63.5%
O=C1C=C(c2ccccc2)S(=O)(=O)c2ccccc21	67.5%
CCOC(=O)Nc1cc(NC(C)CC(C)CN(CC)CC)c2nc(-c3ccccc3)c(-c3ccccc3)nc2n1 (configuration not stated)	78.5%
Cc1cc(CCCOc2c(C)cc(-c3noc(C(F)(F)F)n3)cc2C)on1	65.5%

SMILES	cell viability
Cn1cc(NC(=O)c2cc(NC(=O)c3ccc(/C=C/c4cnc5ccccc5c4)cc3)cn2C)cc1C(=O)NCCN1CCOCC1	69.2%
NC(=O)c1nccn([C@@H]2O[C@H](CO)[C@@H](O)[C@H]2O)c1=O	72.5%
CCCCc1ccc(-c2nc(C)c(C(=O)OC)s2)cc1	63.9%
CC[C@H](NC(=O)[C@H](C)NC)C(=O)N1C[C@@H](O)C[C@H]1Cc1c(-c2[nH]c3cc(F)ccc3c2C[C@@H]2C[C@H](O)CN2C(=O)[C@H](CC)NC(=O)[C@H](C)NC)[nH]c2cc(F)ccc12	31.2%
CCc1cc(Nc2cc(=O)n(CCN3CCN(C(=O)c4ccccc4)CC3)c(=O)[nH]2)ccc1C	68.7%
CC(C)(C)OC(=O)NCc1ccc(C(=O)N[C@H]2CCOC2=O)cc1	65.7%
C[C@H]1COc2c(N3CCN(C)CC3)c(F)cc3c(=O)c(C(=O)O)cn1c23	66%
Nc1nnnn1CCOc1c2[nH]c3ccc(Cl)cc3c2cc2c1[nH]c1ccc(Cl)cc12	65.4%
CC(N)C12CC3CC(CC(C3)C1)C2 (configuration not stated)	63.2%
Cc1ccc(C)c(OCCCCCCN2C[C@H](O)[C@@H](O)[C@H](O)[C@H]2CO)c1	64.6%
FC(F)(F)c1cc(C(F)(F)F)c2ccc3nc(-c4nnco4)cn3c2n1	67.3%
NCc1ccc(S(N)(=O)=O)cc1	61.5%
Nc1nc(C(F)(F)F)cc2c1[nH]c(=O)n2Cc1ccccc1	65%
COc1ccc(NS(=O)(=O)c2ccc(Cl)s2)cn1	72.2%
N[C@@H]1CN(c2c(F)cc3c(=O)c(C(=O)O)cn([C@@H]4C[C@@H]4F)c3c2Cl)CC12CC2	60.8%
Cc1ccc(S(=O)(=O)Nc2cccc3cccnc23)cc1	84.2%
CCc1cc(Cc2cnc(N)nc2N)cc2c1N(C)CCC2C (configuration not stated)	71.9%
N=C(N)c1ccc(COc2ccc(Cl)cc2)cc1	65.4%
